# Bioassay records from PubChem BioAssay.
# MITF inhib: blocks MITF activity; TRPM1 promoter luciferase, luminescence, 24 h; inhibition, % (no concentration beside the values); 37,000 tested, 0.28% active; AID 2240; in the data active = inhibition above about 85%; inconclusive = no clear call, values can overlap the other calls; inactive = below about 68%;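 note: human melanocyte line stably carrying TRPM1 promoter luciferase reporter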
# Shh pathway inh: blocks Sonic Hedgehog signaling. inhibition, % (no concentration beside the values). 22,000 tested, 2.1% active. Shh-LIGHT2 Gli-luciferase reporter, 30 h;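 active = mean inhibition across valid replicates above about 65%, limit read from the data; inconclusive = mean under the limit, yet half or more replicates past it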;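 note: pathway switched on by Shh-conditioned medium diluted 1 in 25 in low serum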
# NOMO-1 viab: STK33 inhibitor candidate reducing NOMO-1 cell viability; NOMO-1 AML viability, CellTiter-Glo luminescence, 72 h; inhibition, % (no concentration beside the values); 37,000 tested, 7.5% active; in the data active = inhibition above about 80%; inconclusive = no clear call, values can overlap the other calls
# Numbers stand for hits; i = inactive; ? = inconclusive; nt = no result shown. Rows were chosen to be rich in hits. Some 7.8% of all compounds tested hit in one or more screens of this group.
SMILES,MITF inhib,Shh pathway inh,NOMO-1 viab
C[C@@H]1CN([C@@H](C)CO)C(=O)c2cc(NC(=O)Nc3cccc4ccccc34)ccc2O[C@@H]1CN(C)Cc1ccc(C(F)(F)F)cc1,i,nt,106
C[C@@H]1CN([C@H](C)CO)C(=O)c2cc(NC(=O)Nc3cccc4ccccc34)ccc2O[C@@H]1CN(C)C(=O)Nc1ccc(C(F)(F)F)cc1,i,i,i
O=C(/C=N/O)Nc1cc(C(F)(F)F)cc(C(F)(F)F)c1,i,69,116
COc1ccc(NC(=O)Nc2ccc3c(c2)CC(=O)N([C@@H](C)CO)C[C@H](C)[C@H](CN(C)C(=O)Nc2ccc(C(F)(F)F)cc2)O3)cc1,i,i,i
O=C(CSc1nnc(-c2ccccc2Cl)n1-c1ccccc1)Nc1ccc(Br)cc1,i,nt,?
C[C@H]1CN([C@@H](C)CO)C(=O)c2cc(NC(=O)Cc3ccccc3)ccc2O[C@@H]1CN(C)S(=O)(=O)c1ccc(F)cc1,i,i,i
CC[N+](C)(CC)CCOC(=O)C1c2ccccc2Oc2ccccc21,i,i,i
COc1c(Cc2ccccc2O)c(O)c(Cc2ccccc2O)c(O)c1C(=O)CCc1ccccc1,91.1,89.2,106.5
CCC(C)C1NC(=O)C(CCC(=O)O)N(C)C(=O)C(C(C)C)N(C)C(=O)CNC(=O)C2CCCN2C(=O)C(Cc2ccccc2)NC(=O)C(C(C)CC)OC(=O)C(CCC(=O)O)N(C)C(=O)C(C(C)C)NC(=O)C2CCCCN2C1=O (configuration not stated),i,100,110
O=C(Nc1cccc2ccccc12)c1cc2ccccc2oc1=O,i,nt,i
Cc1noc(C)c1NC(=O)Nc1ccc2c(c1)C(=O)N([C@@H](C)CO)C[C@H](C)[C@@H](CN(C)Cc1ccc(C(=O)Nc3ccccc3N)cc1)O2,i,nt,i
C[C@H]1CN([C@@H](C)CO)C(=O)c2cccc(NC(=O)Nc3ccc4c(c3)OCO4)c2O[C@@H]1CN(C)Cc1ccc(Cl)c(Cl)c1,i,i,90.6
C[C@H]1CN([C@@H](C)CO)C(=O)Cc2cc(N(C)C)ccc2O[C@H]1CN(C)Cc1ccc(Cl)c(Cl)c1,i,i,i
COc1ccc(/C=C/C(=O)OC2CCCCC2)cc1,i,i,95
COc1ccc(CN(C)C[C@@H]2OCCCC[C@@H](C)Oc3ccc(NS(=O)(=O)c4ccccc4)cc3C(=O)N([C@H](C)CO)C[C@@H]2C)cc1,i,nt,i
O=C(CN1C(=O)C2C3C=CC(C4CC34)C2C1=O)NCc1ccco1 (configuration not stated),i,nt,i
COC(=O)c1ccc(NC(=O)CN(c2cc(C(F)(F)F)ccc2Cl)S(C)(=O)=O)cc1,i,nt,i
Cc1cc(C)c2c(=O)[nH]c(SCC(=O)c3cccs3)nc2n1,i,nt,i
Cc1sc2nc(SCC(=O)NCC3CCCO3)n(-c3ccccc3)c(=O)c2c1C (configuration not stated),i,nt,i
Cc1ccc(S(=O)(=O)NC(C)C(=O)Nc2ccc(C)c(Cl)c2)cc1 (configuration not stated),i,nt,i
C[C@@H]1CN([C@@H](C)CO)C(=O)Cc2cc(NC(=O)Nc3ccc(F)cc3)ccc2O[C@@H]1CN(C)Cc1ccc(C(=O)Nc2ccccc2N)cc1,i,nt,113
C[C@@H]1CN([C@H](C)CO)C(=O)c2cc(NC(=O)Nc3ccc(C(F)(F)F)cc3)ccc2O[C@H]1CN(C)C(=O)Nc1cccc2ccccc12,i,i,117
Cc1nc2c([nH]1)C(c1ccc(C(C)C)cc1)C(C#N)=C(N)O2 (configuration not stated),i,i,i
C[C@H](CO)N1C[C@H](C)[C@@H](CN(C)S(=O)(=O)c2ccc(Cl)cc2)Oc2c(NC(=O)Nc3ccccc3)cccc2C1=O,i,i,i
COc1c(-c2ccccc2)oc2c(CC=C(C)C)c3c(c(OC)c2c1=O)C=CC(C)(C)O3,i,i,i
SMILES,MITF inhib,Shh pathway inh,NOMO-1 viab
Cc1noc(C)c1NC(=O)Nc1ccc2c(c1)CC(=O)N([C@@H](C)CO)C[C@H](C)[C@H](CN(C)Cc1ccc(Oc3ccccc3)cc1)O2,i,i,99.6
C[C@@H]1CN([C@@H](C)CO)C(=O)c2cccc(NC(=O)CCCCCC(=O)Nc3ccccc3N)c2O[C@@H]1CN(C)Cc1ccccc1,i,nt,87.7
COC(=O)CNC(=O)c1cn(-c2ccccc2)nc1-c1cc2ccccc2oc1=O,i,nt,111
COc1ccc(OC)c(C(=O)c2ccc(C(=O)NCc3nc(-c4ccccc4)cs3)cc2)c1,i,nt,i
C[C@H]1CN([C@@H](C)CO)C(=O)c2cccc(NC(=O)Nc3cccc4ccccc34)c2O[C@H]1CN(C)Cc1ccc(Cl)c(Cl)c1,i,i,?
Cc1cc(C)c(C(=O)Nc2ccc(C)c(C)c2)c(CC(C)(C)C(=O)O)c1,i,i,i
C[C@H]1CN([C@@H](C)CO)C(=O)c2cccc(NC(=O)Nc3ccc(F)cc3)c2O[C@@H]1CN(C)S(=O)(=O)c1ccc(Cl)cc1,i,i,i
C[C@@H]1CN([C@H](C)CO)C(=O)c2cc(NS(=O)(=O)c3ccc(F)cc3)ccc2O[C@@H]1CN(C)Cc1ccccc1,i,i,i
Cc1noc(C)c1S(=O)(=O)N(C)C[C@H]1Oc2ccc(NC(=O)Nc3ccccc3)cc2CC(=O)N([C@@H](C)CO)C[C@@H]1C,i,i,i
C[C@H](CO)N1C[C@H](C)[C@H](CN(C)Cc2ccc(Oc3ccccc3)cc2)Oc2ccc(N(C)C)cc2CC1=O,i,i,i
COc1ccc(NC(=O)Nc2ccc3c(c2)CC(=O)N([C@@H](C)CO)C[C@H](C)[C@@H](CN(C)S(=O)(=O)c2ccc(F)cc2)O3)cc1,i,nt,i
C[C@H]1CN([C@@H](C)CO)C(=O)c2cccc(NS(=O)(=O)c3cn(C)cn3)c2O[C@@H]1CN(C)Cc1ccccc1,i,i,i
COc1ccc(S(=O)(=O)N(C)C[C@@H]2Oc3ccc(NC(=O)Nc4ccc(C(F)(F)F)cc4)cc3CC(=O)N([C@@H](C)CO)C[C@@H]2C)cc1,i,i,102
CCN(C(=O)Cn1c(-c2nonc2N)nc2ccccc21)c1ccccc1,i,nt,i
COC(=O)CNC(=O)c1cn(-c2ccccc2)nc1-c1ccccc1,i,nt,i
Cc1ccc(S(=O)(=O)N(C)C[C@H]2Oc3c(NC(=O)NC4CCCCC4)cccc3C(=O)N([C@H](C)CO)C[C@H]2C)cc1,i,i,i
C[C@@H]1CN([C@H](C)CO)C(=O)Cc2cc(NC(=O)Nc3ccc(C(F)(F)F)cc3)ccc2O[C@@H]1CN(C)C(=O)NC1CCCCC1,i,i,112
COc1cc(NC(=O)COc2cc(C)c(Cl)c(C)c2)ccc1NC(=O)c1ccco1,i,nt,i
